Many of the other results were omitted from the sample, so hits are more common in it than they were.
Shiga toxin inh – Shiga toxin inhibition; 290,000 tested, 9.2% active; inhibition, % at 38.7 µM; Vero cells, Shiga toxin protein synthesis inhibition reporter; in the data active = inhibition mostly above about 28%, no sharp cut-off; inactive = mostly below about 43%; also: 0% is about no effect
Cycloheximide cs – affects cycloheximide protein synthesis inhibition readout, counter-screen | cell reporter, cycloheximide protein synthesis inhibition counterscreen | 300,000 tested, 12% active | max response, %; in the data active = max response mostly above about 13%, no sharp cut-off; inactive = mostly below about 14%; also: read at 38.3 µM for the half of the compounds with a filed dose; 0% is about no effect
SARS PLpro yeast – inhibitors of SARS-CoV papain-like protease in yeast; S. cerevisiae expressing SARS-CoV PLpro, growth rescue; Potency, µM (series often up to 32.9 µM), for the others: at the top dose activity, positive = growth rescue, most hits filed as activators; 330,000 tested, 0.19% active; AID 485353; also: potency is read from the fitted curve at half-maximal effect; 0% is about no effect; nearly all actives have a fitted effect of over 55% in size
NS1 inh – blocks influenza NS1 protein function | Potency, µM (highest dose often 46.1 µM), without a hit: top-dose activity, positive = more growth | 270,000 tested, 0.4% active | AID 2326; also: potency is read from the fitted curve at half-maximal effect; actives are rising curves; nearly all actives have a fitted effect of over 50% in size
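A cell-based growth assay was used: compounds that relieve NS1-induced slow growth of budding yeast raise OD600. Assay medium was yeast nitrogen base with ammonium sulphate and -URA supplement, pH 6.0, with 2% galactose.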
LmPK inhibitor – blocks Leishmania mexicana pyruvate kinase activity; Q27686; purified LmPK, Kinase-Glo ATP luminescence, 1 h; Potency, µM (series often up to 57.5 µM), without a hit: top-dose activity change, negative = inhibition, hits mostly inhibitors; 290,000 tested, 0.37% active; AID 1721; active = well fitted curve in the direction sought with a large enough effect; inconclusive = small, poorly fitted or top-dose-only effect, or another doubt; inactive = no such curve, though single readings can be large; an effect the other way counts as inactive or inconclusive; also: potency is read from the fitted curve at half-maximal effect; % is scaled to controls: 0 for no effect and ±100 for the full control effect
Target sequence (Q27686 whole entry, looked up): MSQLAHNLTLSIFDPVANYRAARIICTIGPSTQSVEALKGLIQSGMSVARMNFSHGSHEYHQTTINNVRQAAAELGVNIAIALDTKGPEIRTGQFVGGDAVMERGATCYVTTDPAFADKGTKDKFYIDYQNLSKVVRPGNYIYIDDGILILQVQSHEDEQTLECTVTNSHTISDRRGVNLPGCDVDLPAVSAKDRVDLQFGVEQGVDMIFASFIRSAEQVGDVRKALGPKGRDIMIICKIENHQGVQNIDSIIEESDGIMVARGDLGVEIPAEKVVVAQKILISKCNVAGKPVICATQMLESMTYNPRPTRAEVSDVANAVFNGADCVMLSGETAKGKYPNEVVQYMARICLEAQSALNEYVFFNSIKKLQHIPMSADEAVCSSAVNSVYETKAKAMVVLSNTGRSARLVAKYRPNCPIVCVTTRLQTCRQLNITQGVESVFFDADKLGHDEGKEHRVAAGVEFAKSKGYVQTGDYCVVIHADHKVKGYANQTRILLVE
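0.1 nM LmPK, 0.5 mM PEP, 0.1 mM ADP; 50 mM imidazole pH 7.2, 7 mM MgCl2, 50 mM KCl; 1 h RT. Kinase-Glo luminescence readout, normalized to no-enzyme (full inhibition) and uninhibited wells.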
Tb PYK inh – T. brucei pyruvate kinase inhibition; Potency, µM (doses to about 76.8 µM), for inactives: top-dose activity, negative = inhibition, actives largely listed as inhibitors; Q57TT1; 410,000 tested, 0.12% active; TbPYK enzyme, Kinase-Glo Plus ATP luminescence, 45 min; active = well fitted curve in the direction sought with a large enough effect; inconclusive = small, poorly fitted or top-dose-only effect, or another doubt; inactive = no such curve, though single readings can be large; an effect the other way counts as inactive or inconclusive; also: potency is read from the fitted curve at half-maximal effect; % is scaled to controls: 0 for no effect and ±100 for the full control effect; nearly all actives have a fitted effect of over 50% in size
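Luminescent Kinase-Glo Plus end-point after 45 min room-temperature reaction of T. brucei pyruvate kinase started with 130 uM ADP (final). Buffer TEA 50 mM pH 7.2 with KCl, MgCl2, BSA, Tween-20; titration-based qHTS with fitted concentration-effect curves.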
Active calls of the source: *; ? = inconclusive; . = not tested or not shown; + = active, no number; [ ] = remark or other dose. Unless noted, calls follow the shape of the full dose curve.

SMILES	Shiga toxin inh	Cycloheximide cs	SARS PLpro yeast	NS1 inh	LmPK inhibitor	Tb PYK inh
Fc1ccccc1/C=N/Nc1ncnc2nc[nH]c12	139*	49*	-16%	0%	-11%	-8%
O=c1c2cnn(-c3ccccc3)c2ncn1CCc1ccccc1	49*	23*	2%	-16%	1%	4%
COC(=O)c1ccc(NC(=O)CS(=O)(=O)c2ccccc2)cc1	46	11*	?	-10%	-3%	-2%
Cc1occc1C(=O)N/N=C/C(Br)=C/c1ccccc1	86*	39*	-5%	.	?	0%
CCN(C(=O)COC(=O)c1cccc(S(=O)(=O)N(C)C)c1)c1c(N)n(Cc2ccccc2)c(=O)[nH]c1=O	.	.	.	.	.	-1%
O=C(OCc1nnc(-c2ccccc2)o1)c1cccc(-n2cnnn2)c1	.	.	1%	.	.	8%
COc1cccc(NC(=O)CNC(=O)c2ccccc2)c1	77*	27*	0%	4%	5%	-1%
CCn1c(SCc2nc(-c3ccc(OC)c(OC)c3)no2)nnc1-c1cccs1	7	15*	-19%	-16%	0%	4%
COc1ccc(-c2[nH]n(-c3ccc([N+](=O)[O-])cc3)c(=O)c2C=NCCN2CCNCC2)cc1	-13	7	-2%	1%	16µM*	.
CCc1nn(Cc2cccc(F)c2)c(=O)c2cc3cc(C)ccc3n12	.	.	.	.	.	3%
S=C(Nc1ccc(Cl)cc1)N1CCCC1	36	30*	21%	-2%	-7%	-5%
Fc1ccc(SCCc2ccncc2)cc1	-2	3	-1%	-1%	-5%	2%
CCOC(=O)/C(C#N)=C/c1ccc(N2CCN(C)CC2)cc1	23	29*	0%	-10%	6%	6%
COc1ccc(C2CC(=O)c3cnc(N4CCc5ccccc54)nc3C2)cc1OC (configuration not stated)	2	-3	1%	2%	6%	.
CC(C)OP(=O)(OC(C)C)/C(C=O)=N\Nc1ccc([N+](=O)[O-])cc1	26	-3	-1%	-84%	-7%	0%
CCC(CO)Oc1cc(NC(=O)Cc2ccccc2)c2ncn(C(C)C)c2c1 (configuration not stated)	.	.	1%	.	.	-3%
O=C(Cn1c(=O)ccc2cc(S(=O)(=O)N3CCCC3)ccc21)Nc1ccc(Cl)cc1	.	.	.	.	.	-8%
Cn1cc(S(=O)(=O)N2CCCCCC2)cc1C(=O)NCc1ccc(F)cc1	.	.	.	.	.	-1%
O=C(c1cc2c(ccc3ccccc32)o1)N1CCCCC1	90*	52*	-9%	-27%	-12%	-4%
COc1cccc(-c2csc(N3CCN(C(=S)Nc4cccc(C)c4)CC3)n2)c1	41	18*	-1%	?	0%	-1%
c1ccc2c(-c3cn4ccccc4n3)c[nH]c2c1	142*	43*	-3%	.	-1%	.
CCS(=O)(=O)c1nc(S(=O)(=O)c2ccc(C)cc2)c(NCCCn2ccnc2)s1	13	-2	3%	-22%	2%	0%
O=C(/C=C/c1ccccc1)Nc1nc(-c2ccncc2)cs1	35	28*	-10%	.	2%	-21%
Cc1noc(C)c1C(=O)Nc1ccc(Cl)cc1C(F)(F)F	2	-4	-13%	4%	-4%	-7%
CC(C)Cc1nc(N2CCC(C(N)=O)CC2)c2nnn(Cc3ccccc3)c2n1	14	0	6%	1%	2%	-8%
SMILES	Shiga toxin inh	Cycloheximide cs	SARS PLpro yeast	NS1 inh	LmPK inhibitor	Tb PYK inh
COc1ccccc1C1(O)C(=O)Nc2ccccc21 (configuration not stated)	-6	-3	-1%	7%	3%	-14%
COc1cccc(C(=O)Nc2ccc(NC(=O)C3CCCCC3C(=O)O)cc2)c1 (configuration not stated)	21	39*	26%	6%	-6%	3%
O=C1CN(c2ccccc2)C(=S)N1c1ccccc1	-3	-1	-3%	9%	0%	3%
COC(=O)c1c(C)oc(C)c1S(=O)(=O)NC(C)(C)C	-6	1	0%	4%	0%	-5%
Cc1nc(C)c(/C(O)=C/c2nc3ccccc3oc2=O)s1	-3	22*	-46%	-29%	-2%	-8%
COc1cccc(OC)c1C(=O)Nc1ccc2c3c(cccc13)CC2	-9	1	-15%	-52%	-2%	-2%
C/C(=N\Nc1cc(-c2ccccc2)nc(-c2ccccc2)n1)c1ccc(O)c(C)c1	73*	20*	-31%	?	3%	-4%
CC(C)(C)c1cc(C(=O)N/N=C/c2ccccn2)n[nH]1	53*	21*	0%	-2%	0%	8%
CC(C)NC(=O)CSc1nc(-c2ccccc2)cs1	89*	26*	-2%	.	-3%	6%
COc1cc(/C=C(\C#N)c2nc3ccccc3[nH]2)ccc1OCc1cccc(C(F)(F)F)c1	.	.	.	.	.	4%
O=C(Nc1ccc(CSc2ccccc2)cc1)c1ccco1	96*	46*	-8%	-6%	-5%	-5%
COc1ccc(-c2nc(CS(=O)CC(=O)NCCc3ccccc3)c(C)o2)cc1OC (configuration not stated)	.	.	.	.	.	0%
CCOC(=O)N1CCN(C(=O)C2CC(c3ccccc3OC)=NO2)CC1 (configuration not stated)	-6	9	8%	-8%	11%	2%
COC(=O)c1ccc2c(CCO)c[nH]c2c1	37*	25*	-2%	3%	-3%	4%
S=c1nc(NCCc2ccccc2Cl)c2ccccc2[nH]1	31	26*	1%	-3%	-6%	-2%
CCn1c(O)c(C=NCc2ccccc2)sc1=S	33	15	-1%	-2%	-1%	-2%
O/C(=C\c1nc2ccccc2nc1/C=C(\O)c1ccccc1)c1ccccc1	102*	31*	-2%	.	?	-12%
O=c1[nH]c(=S)[nH]c(O)c1N=Nc1cccc(S(=O)(=O)N2CCOCC2)c1	4	5	-2%	9%	-1%	-9%
CC(=N/O)/C(C)=N\NC(=O)c1ccccn1	56	14	-6%	.	-3%[11.5 µM]	-11%
CSc1ccc(C2c3[nH]c4ccccc4c3CCN2C(=O)c2ccnn2C)cc1 (configuration not stated)	72*	35*	0%	9%	-2%	-7%
CC1=C(C(=O)Nc2cccc(Cl)c2C)C2(CCCCCC2)OC1=O	.	.	.	.	.	-1%
CNC(=O)c1nc(C)c(C2(C)CC(c3ccccc3)=NO2)s1 (configuration not stated)	-6	3	1%	-5%	0%	6%
Cc1ccc(NC(=O)c2oc3ccccc3c2NC(=O)c2cc3ccccc3o2)cc1	.	.	.	.	.	1%
Cc1ccc(C(=O)N[C@H](C(=O)OCc2nnc(-c3ccccc3)o2)C(C)C)cc1	24	26*	-1%	-4%	3%	-4%
CC1=Nc2cc(C(=O)O)ccc2Sc2ccc(C)cc21	36	20*	4%	.	-2%[11.5 µM]	28%
Cc1ccc(-n2c(=O)c3sccc3n(CC(=O)NC3CCCCC3)c2=O)cc1	112*	12	-1%	.	-5%	3%
CCCOc1ccccc1C(=O)N1CCC(c2nc3ccccc3s2)CC1	.	.	.	.	.	-3%
CCC1CCCCN1Cc1nc2ccccc2c(=O)n1CC(C)=O (configuration not stated)	75*	34*	0%	4%	3%	3%
